{"source": "PubChem BioAssay (NCI)", "note": "The panel holds about 83,000 compounds, 20% with a hit somewhere; the sample as a whole holds those more often.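 For each line, cells grew in 96-well plates with the test compound present at a single concentration for 48 hours.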 A number with no mark means an inactive call. Calls of active or inactive are those of the source."}
{"tested_on": "SN12C renal", "assay": "NCI-60 one-dose screen, 48 h (100 = growth as untreated, 0 = no growth, -100 = all killed)", "details": "10 µM unless noted", "experimental": "Growth inhibition of the SN12C human tumor cell line is measured as a screen for anti-cancer activity. Cells are grown in 96 well plates and exposed to the test compound for 48 hours. Compounds are tested at a single concentration, which is 10^-5 M for most compounds. The reported endpoint is percent growth (GI% or GIPRCNT), where numbers from 0 - 100% represent growth inhibition, and numbers from -100% - 0 represent cell death. For example, a value of 40 represents 60% growth inhibition. A value of 0 means no net growth occurred over the course of the experiment. A value of -40 indicates 40% of cells at the beginning of the experiment died by the end of the experiment. A value of -100 means all cells are dead at the end of the experiment.\nNCI-60 Human Tumor Cell Lines Screen was performed using the standard one-dose NCI protocol, which is described in more detail at https://dtp.cancer.gov/discovery_development/nci-60/default.htm.\nCompounds with GIPRCNT values below 10 were considered active. Activity score was based on GIPRCNT using the following formula: […]\nScore is 0 for GIPRCNT values of 100 or above, 50 for GIPRCNT values of 0, and 100 for GIPRCNT values of -100."}
{"smiles": "O=C1OC(c2ccc(-c3ccccc3)cc2)=C/C1=C/C=C/c1ccccc1", "growth": "99.9%"}
{"smiles": "CC(=O)CC/C=C(\\C)[C@H](O)[C@H](C)C(=O)O[C@H]1C[C@H](C)C=C2C=C[C@@]3(C)O[C@@H](O)CC(=O)[C@]3(C)[C@H]21", "growth": "-11.5% (active)"}
{"smiles": "CC(/C=C/C=C(\\C)[C@H](O)[C@H](C)C(=O)O[C@H]1C[C@H](C)C=C2C=C[C@@]3(C)O[C@@H](O)CC(=O)[C@]3(C)[C@H]21)=C\\C=C\\C(=O)O", "growth": "3.38% (active)"}
{"smiles": "CCOc1ccc(-n2c(-c3cc(OC)c(OC)c(OC)c3)nnc2-c2ccc(OC)cc2N)cc1", "growth": "91.5%"}
{"smiles": "Cc1ccccc1C[P+](c1ccccc1)(c1ccccc1)c1ccccc1", "growth": "40.5%"}
{"smiles": "O=C(Cn1c2ccccc2c2ccncc21)N/N=C/c1c[nH]c2ccccc12", "growth": "38.8%"}
{"smiles": "CCC1CN2C(=N1)c1ccccc1-c1cc(Cl)ccc12", "note": "(stereo not given)", "growth": "18.5%"}
{"smiles": "O=C(Nc1ccc(-n2ccc3c(NC(=O)c4ccccc4)ncnc32)cc1)c1cccc(C(F)(F)F)c1", "growth": "60.7%"}
{"smiles": "COc1ccc(/C=C2/C(=O)Nc3cc(Cl)c(-c4csc(N)n4)cc32)cc1", "growth": "59.6%"}
{"smiles": "CCOc1ccc(Cc2nccc3cc(OCC)c(OCC)cc23)cc1OCC", "growth": "58.9%"}
{"smiles": "Cc1ccc2nc(-c3ccc(-n4on4-c4ccc(/C=C/c5ccc(-n6on6-c6ccc(-c7nc8ccc(C)cc8s7)cc6)cc5S(=O)(=O)O)c(S(=O)(=O)O)c4)cc3)sc2c1", "growth": "105%"}
{"smiles": "O=[N+]([O-])c1cccc(C(c2ccccc2)c2ccccc2)c1", "growth": "98%"}
{"smiles": "O=C(Nc1cccc(-n2ccc3c(NC(=O)c4ccccc4)ncnc32)c1)Nc1ccc(Cl)c(C(F)(F)F)c1", "growth": "40.9%"}
{"smiles": "Nc1nc(Cl)c2c(C(F)(F)F)cn(CC3CCNCC3)c2n1", "growth": "85.7%"}
{"smiles": "Nc1nc(-c2cc3c(cc2Cl)NC(=O)/C3=C/c2ccccc2)cs1", "growth": "51.9%"}
{"smiles": "O=C1/C(=C/c2cccc3cnccc23)Cc2cc(F)ccc21", "growth": "94.6%"}
{"smiles": "COc1cc(/C=C2/Oc3cc4occc4c(OC)c3C2=O)ccc1OCC(=O)Nc1ccncc1", "growth": "104%"}
{"smiles": "C=C1C(=O)O[C@H]2[C@H]1CC/C(CNC(=O)/C1=C/CC[C@@]3(C)O[C@H]3[C@H]3OC(=O)C(=C)[C@@H]3CC1)=C\\CC[C@@]1(C)O[C@@H]21", "growth": "96.7%"}
{"smiles": "COc1cc(NC(=O)c2cc(OC)c3ccn(C)c3c2)cc2c1C[C@]1(C)CC[C@@H](O)C(C)(C)[C@H]1O2", "growth": "86.6%"}
{"smiles": "COc1ccc(-c2nn(-c3ccc(NC(=O)c4ccc(Cl)c(C(F)(F)F)c4)cc3)cc2-c2ccncc2)cc1Cl", "growth": "44.3%"}
{"smiles": "COC(=O)/C=C/C(=O)c1cc(C)cc(C)c1O", "growth": "109%"}
{"smiles": "COc1cc(C(=O)C[n+]2ccccc2)ccc1OC(C)=O", "growth": "98.1%"}
{"smiles": "C=C1C(=O)O[C@H]2[C@H]1CC/C(COC(=O)c1ccc(C#N)cc1)=C\\CC[C@@]1(C)O[C@@H]21", "growth": "17.4%"}
{"smiles": "O=C(Nc1ccc(-n2cc(-c3ccncc3)c(-c3ccc(O)c(Cl)c3)n2)cc1)c1cc(Cl)cc(Cl)c1", "growth": "35.8%"}
{"smiles": "O=C(Nc1ccc(-n2cc(-c3ccncc3)c(-c3ccc(O)c(Cl)c3)n2)cc1)Nc1ccc(Cl)c(C(F)(F)F)c1", "growth": "19.1%"}
{"smiles": "O=C(Nc1cccc([N+](=O)[O-])c1)Nc1cccc([N+](=O)[O-])c1", "growth": "70.3%"}
{"smiles": "O=C1OC(=O)C2C3CC(c4ccccc43)C12", "note": "(stereo not given)", "growth": "113%"}
{"smiles": "O=C(COc1ccc(Cl)cc1Cl)N1N=C(c2ccc(Cl)cc2Cl)CC1(O)c1cc(F)c(Cl)cc1Cl", "note": "(stereo not given)", "growth": "155%"}
{"smiles": "CCCCNC(=O)Oc1ccc(/C(=C(/CC)Cc2ccccc2)c2ccc(OCCCN(C)C)cc2)cc1", "growth": "82.8%"}
{"smiles": "COc1ccc(-c2nnc(SCC(=O)Nc3ccc(C(=O)/C=C/c4ccc(OC)c(OC)c4)cc3)o2)cc1", "growth": "92.3%"}
{"smiles": "COc1cc(NC(=O)C#Cc2ccccc2)c(OC)cc1Cl", "growth": "26.4%"}
{"smiles": "Nc1n[nH]c2cccc(C#Cc3cccc(NC(=O)c4cccc(C(F)(F)F)c4)c3)c12", "growth": "40.7%"}
{"smiles": "ClC1c2ccccc2CCc2ccccc21", "growth": "103%"}
{"smiles": "O=c1c2ccccc2sc2c(NCCN3CCOCC3)nc3ccccc3c12", "growth": "59.4%"}
{"smiles": "Cc1c(Cl)ccc2c(C(=O)Cl)cc(-c3ccccc3)nc12", "growth": "99.9%"}
{"smiles": "CN(C)CC/C=C1\\c2ccccc2Sc2ccc(Cl)cc21", "growth": "48%"}
{"smiles": "CCCC(=O)Oc1ccc(/C(=C(\\C)c2ccc(OC)cc2)c2ccc(OCCN3CCCCC3)cc2)cc1", "growth": "84.8%"}
{"smiles": "CCCOC(=O)c1ccc([N+](=O)[O-])o1", "growth": "103%"}
{"smiles": "COc1cc(NS(C)(=O)=O)ccc1Cc1c2ccccc2nc2ccccc12", "growth": "-6.92% (active)"}
{"smiles": "CCc1c(C)c2cc(-n3c(-c4ccc(OC)cc4)csc3=N)c(O)c(C)c2oc1=O", "growth": "10.2%"}
